Hits are enriched below; roughly 2.4% of the tested compounds scored in any of these assays.
FEN1 inhibitor: blocks human flap endonuclease 1 | P39748 | Potency, µM (titrated, usually from 114 µM), inactives show at the top dose activity change, negative = inhibition, actives largely listed as inhibitors | Recombinant FEN1 flap cleavage, fluorescence, 15 min | 390,000 tested, 0.35% active | AID 588795; further: on the % scale 0 is the no-effect control and ±100 the full control effect; nearly all actives have a fitted effect of over 65% in size
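Steps: FEN1 (10 nM) dispensed; compound added by pin tool; 15 min at room temperature; substrate added to 50 nM final; reads at 0 min and 15 min; data normalized and fitted (four-parameter Hill).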
POLB inh: DNA polymerase beta (human) inhibition. Pol beta primer extension/strand displacement, fluorescence kinetic. 340,000 tested, 1.3% active. Potency, µM (top dose mostly 114 µM), for inactives: top-dose activity change, negative = inhibition, hits mostly inhibitors; further: on the % scale 0 is the no-effect control and ±100 the full control effect
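10 nM enzyme + cpd, 15 min RT; start with substrate 50 nM final; read 0 min and after 10 min RT. Corrected, normalized data; 4-parameter Hill curve fit.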
TDP1 block: inhibitors of human tyrosyl-DNA phosphodiesterase TDP1 | Q9NUW8 | recombinant TDP1, AlphaScreen DNA substrate cleavage | Potency, µM (highest dose often 130 µM), for the others: top-dose activity change, negative = inhibition, usual class: inhibitors | 350,000 tested, 0.28% active; further: on the % scale 0 is the no-effect control and ±100 the full control effect; nearly all actives have a fitted effect of over 40% in size
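E. coli-derived human Tdp1, 1 nM final. Cpd preinc 15 min RT; substrate 15 nM final, 5 min RT; AS bead mix 10 ug/ml final, 10 min RT. Signal loss = tyrosine-FITC cleavage. No-enzyme wells = max signal.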
POLH inh: inhibitors of human DNA polymerase eta; Q9Y253; recombinant Pol eta, fluorescent DNA replication assay; Potency, µM (titrated, usually from 114 µM), inactives show top-dose activity change, negative = inhibition, hits mostly inhibitors; 390,000 tested, 1.2% active; AID 588591; further: on the % scale 0 is the no-effect control and ±100 the full control effect
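Pol eta (10 nM) was preincubated with compounds for 15 min at room temperature, after which fluorescent replication substrate (50 nM final) was added to start the reaction. Fluorescence was read kinetically at 0 and 10 min.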
POLK inh: DNA polymerase kappa (human) inhibition. 400,000 tested, 0.53% active. purified Pol kappa, fluorescent DNA synthesis assay, 10 min. Potency, µM (top dose mostly 107 µM), inactives show top-dose activity, negative = inhibition, actives largely listed as inhibitors; further: on the % scale 0 is the no-effect control and ±100 the full control effect
Target sequence (Q9UBT6 whole entry, looked up): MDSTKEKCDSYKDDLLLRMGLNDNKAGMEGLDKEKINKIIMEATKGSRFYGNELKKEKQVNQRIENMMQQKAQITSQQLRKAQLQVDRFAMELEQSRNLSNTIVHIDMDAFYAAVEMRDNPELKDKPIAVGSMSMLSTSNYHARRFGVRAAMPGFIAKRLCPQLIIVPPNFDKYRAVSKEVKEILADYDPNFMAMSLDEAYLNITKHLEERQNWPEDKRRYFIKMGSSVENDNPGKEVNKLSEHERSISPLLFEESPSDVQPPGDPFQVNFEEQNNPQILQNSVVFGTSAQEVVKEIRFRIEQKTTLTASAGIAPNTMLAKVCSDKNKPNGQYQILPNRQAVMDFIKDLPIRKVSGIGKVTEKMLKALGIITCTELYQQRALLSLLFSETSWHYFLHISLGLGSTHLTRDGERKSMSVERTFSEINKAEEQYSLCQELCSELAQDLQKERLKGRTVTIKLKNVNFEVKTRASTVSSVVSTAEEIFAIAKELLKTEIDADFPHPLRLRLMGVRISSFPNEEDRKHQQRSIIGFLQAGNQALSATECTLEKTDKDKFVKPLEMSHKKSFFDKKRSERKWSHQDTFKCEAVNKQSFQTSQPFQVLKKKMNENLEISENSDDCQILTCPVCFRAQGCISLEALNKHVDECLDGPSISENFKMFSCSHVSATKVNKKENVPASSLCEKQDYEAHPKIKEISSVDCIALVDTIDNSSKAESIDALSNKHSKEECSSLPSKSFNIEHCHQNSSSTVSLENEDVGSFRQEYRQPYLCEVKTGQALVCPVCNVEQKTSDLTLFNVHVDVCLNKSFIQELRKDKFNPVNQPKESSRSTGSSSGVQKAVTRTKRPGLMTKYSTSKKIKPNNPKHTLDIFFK
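Enzyme at 10 nM met test compounds for 15 min at room temperature. Substrate addition (50 nM final) began the reaction, which was monitored by fluorescence at 0 and 10 min.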
Pol iota inh: blocks human DNA polymerase iota activity; Q9UNA4; Potency, µM (top dose mostly 115 µM), for inactives: at the highest dose activity, negative = inhibition, most hits filed as inhibitors; Pol iota fluorescent replication assay, 10 min; 390,000 tested, 1% active
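Pol iota at 10 nM preincubated 15 min with compounds at room temperature; reaction started with fluorescent substrate, 50 nM final. Fluorescence read kinetically at 0 and 10 min; buffer-only wells as negative control.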
* hit, by the source's call; ? = inconclusive; / = no result shown; [ ] = remark or other dose. The call rests on the fitted dose curve; in most records, active means well fitted curve in the direction sought with a large enough effect; inconclusive means small, poorly fitted or top-dose-only effect, or another doubt; inactive means no such curve, though single readings can be large; an effect the other way counts as inactive or inconclusive. Potency means the concentration at half of the fitted maximal effect.

SMILES | FEN1 inhibitor | POLB inh | TDP1 block | POLH inh | POLK inh | Pol iota inh
O=C(O)CCCCCN1C(=O)/C(=C\c2ccc(-c3ccc(Cl)cc3)o2)SC1=S | 4% | ? | 40µM* | ? | 79µM* | 35µM*
O=C(Cn1c(=O)nc(-c2ccccc2)c2ccccc21)NCCc1ccc(Cl)cc1 | -2% | 1% | 4% | -15% | -2%[60.1 µM] | -10%
Cc1noc(C)c1-c1cncnc1NC1CC1 | / | / | 28µM* | / | -3%[60.1 µM] | /
Cc1ccc(CNC(=O)CCc2c(C)nc3c(-c4ccc(F)cc4)c(C)nn3c2C)cc1 | 0% | -12% | 6% | 1% | -19% | 3%
O=C1CCCC2=C1C(c1ccc(O)c(O)c1)Nc1ccc3ccccc3c12 (stereo unspecified) | -8% | / | / | ? | ? | 79µM*
CC(=O)c1ccc2c3c(cccc13)C(=O)N(CCc1ccccc1)C2=O | -15% | 32µM* | -6% | 28µM* | ? | ?
COc1ccc(NC(=O)CCc2nnc3n(C)c(=O)c4sccc4n23)cc1Cl | -1% | 31% | 6% | 4% | -3% | -6%
COc1ccc(CCNC(=O)C(C)n2c(=O)cc(C(F)(F)F)c3c(C)nn(C)c32)cc1OC (stereo unspecified) | 22% | 1% | 2% | -2% | 1% | 9%
O=C(COC(=O)CNC(=O)c1ccccc1)Nc1ccccc1Cl | -2% | 7% | -2% | -1% | -22% | 17%
Nc1c(C(=O)Nc2ccc(S(=O)(=O)N3CCCC3)cc2)sc2nc3ccc(OC(F)(F)F)cc3cc12 | -9% | 28µM* | 1% | 40µM* | -6% | ?
Cn1nnnc1SCC1=C(C(=O)O)N2C(=O)C(NC(=O)C(OC=O)c3ccccc3)C2SC1 (stereo unspecified) | / | / | / | / | 22µM* | /
CCOC(=O)[C@H](Cc1ccc(O)cc1)NC(=O)c1ccccc1 | / | / | 13% | / | 20%[60.1 µM] | /
O=C(CSc1ncc(S(=O)(=O)c2ccc(Cl)cc2)c(=O)[nH]1)Nc1ccc2c(c1)OCCO2 | -9% | ? | 1% | 4% | 2% | -18%
COc1cccc(S(=O)(=O)N2CCN(S(=O)(=O)c3ccc4c(c3)OCCO4)CC2)c1 | / | / | 2% | / | / | /
Cc1ccc(C(=O)OCc2cc(=O)n3nc(-c4cccs4)sc3n2)cc1 | 1% | 18µM* | 1% | 89µM* | ? | ?
Cc1nc(-c2ccc(F)cc2)sc1CCNC(=O)c1ccccc1C(F)(F)F | -13% | -19% | 4% | -15% | -4%[60.1 µM] | ?
COc1ccc(-c2csc(Nc3ccc(S(=O)(=O)Nc4cc(C)on4)cc3)n2)cc1C | 1% | ? | 2% | 89µM* | 4% | 2%
CCN(CC)C(=O)[C@H]1C[C@H](CC(=O)NCCC2=CCCCC2)C(=O)N2CCc3c([nH]c4ccc(Cl)cc34)[C@]12C | ? | / | 3%[56.1 µM] | -18% | -17% | ?
CC(C)C(=O)Nc1cccc(N2CCN(CCCN3C(=O)C4CCCCN4C3=O)CC2)c1 (stereo unspecified) | ? | / | / | 4% | -19% | 13µM*
COc1cc(SC)ccc1C(=O)Nc1c(C)cccc1C | 4% | -3% | 7% | -20% | -2% | 138%
O=C(Nc1nccs1)c1ccc(S(=O)(=O)N2CCOCC2)cc1 | 79µM* | 11% | 2% | -4% | -1% | 39%
CCc1noc(-c2ccc(N3CCCCC3)c([N+](=O)[O-])c2)n1 | 13% | -13% | 11% | -15% | -19% | 12%
CC(C)C(C)(C#N)NC(=O)CSc1nc2scc(-c3ccco3)c2c(=O)n1-c1ccccc1 (stereo unspecified) | 5% | 28µM* | / | -11% | -4% | ?
CCSc1ncc(Cl)c(C(=O)Nc2c(C(=O)Nc3ccc(Cl)cc3)oc3ccccc23)n1 | 22% | 0% | 2% | / | -14% | 10%
CCc1nnc(N/N=C/c2cccs2)n1N | -13% | 34% | 8% | -11% | -10% | 22µM*
SMILES | FEN1 inhibitor | POLB inh | TDP1 block | POLH inh | POLK inh | Pol iota inh
COc1cccc(C2CN(c3ccc(F)cc3F)N=C2c2cccs2)c1OC (stereo unspecified) | -7% | 1% | ? | -12% | 1% | -5%
NC(=O)COC(=O)c1c2c(nc3ccccc13)CCC2 | -11% | ? | -3% | 35µM* | ? | ?
COCOCCn1cc(CN2CCS(=O)(=O)N(Cc3ccc(-c4ccc(Cl)c(Cl)c4)cc3)C(C(C)C)C2=O)nn1 (stereo unspecified) | / | / | / | -25% | / | /
Cc1ccc(C)n1N1C(=O)/C(=C\c2ccc(Cl)cc2)SC1=S | -2% | 12% | 10% | -6% | -24% | ?
COc1ccc(N2CCN(C(=O)c3cc4c(=O)oc5ccc(C)cc5c4s3)CC2)cc1 | 13% | 1% | 6% | -12% | -17% | 18%
Cc1nc(S/C(=C/c2ccc(-c3ccc(Cl)cc3)o2)C(=O)O)n[nH]1 | -3% | 18% | 3% | 25µM* | -21% | -5%
O=C(OCC1OC(OC(=O)c2cc(O)c(O)c(OC(=O)c3cc(O)c(O)c(O)c3)c2)[C@@H](OC(=O)c2cc(O)c(O)c(OC(=O)c3cc(O)c(O)c(O)c3)c2)C(OC(=O)c2cc(O)c(O)c(OC(=O)c3cc(O)c(O)c(O)c3)c2)C1OC(=O)c1cc(O)c(O)c(OC(=O)c2cc(O)c(O)c(O)c2)c1)c1cc(O)c(O)c(OC(=O)c2cc(O)c(O)c(O)c2)c1 (stereo partly specified) | / | / | 24%[56.1 µM] | / | 0.006µM* | /
COC(=O)C(N)Cc1ccc(O)c(O)c1 (stereo unspecified) | -1% | -18% | ? | 6% | 89µM* | ?
CN(C)c1ccc(C=O)c(O)c1 | -12% | / | / | / | ? | 50µM*
O=C(Cc1ccccc1)Nc1ccc(NC(=O)c2ccccc2)nc1 | 4% | 63µM* | 3% | 6% | -5% | 76%
Cn1c(=O)cc2c3c(c(N4CCCCC4)ccc31)C(=O)c1ccccc1-2 | ? | ? | 10% | -8% | -32% | ?
O=C1CN(S(=O)(=O)c2cc(C(=O)O)ccc2Cl)c2ccccc2N1 | -22% | 50µM* | 9%[0.0935 µM] | 50µM* | -9% | ?
COc1cc(NC(=O)Cn2ncc3c([nH]c4ccc(C)cc43)c2=O)cc(OC)c1OC | -5% | 30% | -3% | -13% | 2% | 3%
CSc1ccc(-c2sc(Nc3ccccc3)n[n+]2-c2ccccc2)cc1 | 22µM* | ? | / | 4% | -15% | ?
CC(Oc1ccccc1)C(=O)NC1C(=O)N2C(C(=O)O)C(C)(C)S[C@@H]12 (stereo partly specified) | / | / | -10%[56.1 µM] | / | -9%[60.1 µM] | /
O=C(CSc1ccc(-c2ccco2)nn1)NCc1ccc(F)cc1 | 10% | -30% | 6% | -3% | -14% | -10%
Cc1ccc(-c2nn(CCC(=O)O)cc2/C=C\C(=O)c2ccc(Br)cc2)cc1 | -2% | -23% | 0% | 79µM* | 4% | 40µM*
COc1ccc(CCn2c(N)c(C#N)c3nc4ccccc4nc32)cc1OC | -11% | -17% | 4% | ? | -9% | 52%
O=C1C=C(O)c2cccc(O)c2C1=O | ? | 20µM* | / | 35µM* | ? | ?

High-throughput results as filed in PubChem BioAssay.
